Compound activity (PubChem)
HT1080-NT tox – kills 2HG-producing HT-1080-NT fibrosarcoma cells | AID 686970 | hit rate 1.6% among 360,000 | Potency, µM (highest dose often 46.1 µM), without a hit: at the highest dose activity, negative = less viability, most hits filed as cytotoxic | HT-1080-NT fibrosarcoma viability, CellTiter-Glo ATP luminescence, 48 h;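 also: NT is the 2HG producing partner of a matched IDH1 knockdown line; 0% = DMSO-treated cells and -100% = media-only wells without cells; nearly all actives have a fitted effect of over 55% in size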
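Viability by CellTiter-Glo luminescence after 48 h compound exposure at 37C of HT-1080-NT cells (750/well, RPMI, 5% FBS). % activity scaled between DMSO wells and medium-only wells, then curve-fitted and categorized by curve class.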
ATXN viability – viability counter-screen for ATXN expression inhibitors. Potency, µM (titrated, usually from 56.7 µM), usual class: cytotoxic. AID 651635. S2 cells (HEK-293 line with an ATXN2-luciferase reporter) viability, CellTiter-Fluor protease fluorescence, 24 h. hit rate 0.49% among 400,000; also: nearly all actives have a fitted effect of over 40% in size
HepG2 viability – counter-screen for TGF-b inhibitors: cytotoxicity in HepG2 cells | HepG2 CAGA-GFP viability, ATP luminescence, 18 h | Potency, µM (doses to about 46.1 µM), for the others: top-dose activity change, negative = cytotoxicity, usual class: cytotoxic | hit rate 0.76% among 410,000 | AID 588856
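HepG2 CAGA-GFP cells (1000/well, DMEM with 1% FBS) received compound, then TGF-beta at 500 pg/mL final, and were incubated 18 hours at 37 degrees C. Viability was read by CellTiter-Glo luminescence. Media-only wells were set as complete cell-killing and DMSO as no toxicity.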
TGFb inhibitor – inhibitors of TGF-b signaling; Potency, µM (titrated, usually from 46.1 µM), without a hit: at the highest dose activity, negative = inhibition, hits mostly inhibitors; hit rate 1.2% among 410,000; HepG2 CAGA-GFP TGF-b/SMAD3 reporter, GFP fluorescence, 18 h; TGF-beta stimulated, 500 pg/mL final; also: % is scaled to controls: 0 for no effect and ±100 for the full control effect; nearly all actives have a fitted effect of over 65% in size
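HEPG2 CAGA-GFP cells (1000/well, DMEM with 1% FBS) were pre-incubated 2 h at 37 degrees C, given compound by pin tool, then stimulated with TGF-beta at 500 pg/mL final for 18 h before per-cell GFP fluorescence imaging.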
ATXN2 expr inh – reduces ATXN2 reporter expression in HEK-293 cells; HEK-293 ATXN2-luciferase reporter, luminescence, 24 h; Potency, µM (titrated, usually from 57 µM), for the others: at the highest dose activity change, negative = inhibition, actives largely listed as inhibitors; hit rate 0.72% among 360,000; also: % is scaled to controls: 0 for no effect and ±100 for the full control effect; nearly all actives have a fitted effect of over 55% in size
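qHTS (up to 57 uM final) was run with 24 h compound exposure of reporter cells at 37 °C. Each well was multiplexed: SteadyGlo luminescence measured ATXN2-luciferase expression after a fluorogenic Gly-Phe-AFC viability readout (25 uM final).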
HT1080 IDH1KD tx – HT-1080 IDH1 knockdown cell toxicity (counter line); HT-1080 IDH1 knockdown viability, ATP luminescence, 48 h; Potency, µM (series often up to 46.1 µM), for inactives: at the highest dose activity, negative = toxicity, most hits filed as cytotoxic; hit rate 2% among 360,000;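 also: 0% = DMSO wells and -100% = cell-free medium wells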
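HT-1080-IDH1KD cells (IDH1 knocked down), 750/well in RPMI with 5% FBS, treated with compound 48 h at 37 degrees C. Viability by CellTiter-Glo luminescence, normalised to DMSO and no-cell wells; concentration-response curves classed.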
* hit, by the source's call; i = inactive; ? = inconclusive; . = not tested or not shown; ! = not active in a repeat; [ ] = remark or other dose. Only some compounds are listed: those with a hit (about 3.8% of all), similar ones and a draw of the others. Calls follow the shape of the dose curve; as a rule, active = well fitted curve in the direction sought with a large enough effect; inconclusive = small, poorly fitted or top-dose-only effect, or another doubt; inactive = no such curve, though single readings can be large; an effect the other way counts as inactive or inconclusive. Potency is read from the fitted curve at half-maximal effect.

SMILES	HT1080-NT tox	ATXN viability	HepG2 viability	TGFb inhibitor	ATXN2 expr inh	HT1080 IDH1KD tx
COC(=O)c1cc2sccc2n1CC(=O)Nc1ccc(C)cc1C	.	i	1%	13%	2%	.
CN(CCO)C(=O)c1cn(C2CCN(Cc3ccc4ccccc4c3)CC2)nn1	.	i	.	.	.	.
CCn1c([N+](=O)[O-])nc2c1c(=O)[nH]c(=O)n2C	18µM*	.	-126%	10µM*	.	21µM*
CCOC(=O)C1CCN(C(=O)COC(=O)c2ccc([N+](=O)[O-])o2)CC1	6%	i	13µM*	18µM*	-11%	-3%
CCN(CC)c1ccc(NC(=O)CCc2nc3cccnc3n2Cc2cccs2)c(C)c1	.	.	-11%	10%	.	.
NC(=O)NO	25%	i	-2%	-7%	7.7µM*!	12%
CC(=O)c1ccc(NC(=O)c2cc(-c3ccc(Cl)c(Cl)c3)on2)cc1	.	i	-4%	3%	9%	.
Cc1cc2nc(-c3cc(NC(=O)c4cc5ccccc5o4)ccc3Cl)oc2cc1C	.	i	-36%	-22%	10%	.
COc1cccc(C(=O)N(Cc2cccnc2)c2nc3c(OC)ccc(C)c3s2)c1OC	.	.	-25%	?	.	.
Cn1c(-c2ccccc2)cc2ccccc21	-1%	i	-27%	-24%	24%	8%
CCCn1c(SCc2nc(-c3ccc(OC)c(OC)c3)no2)nnc1-c1ccccc1	.	?	-24%	-26%	-18%	.
CCN1C(=O)C(O)(C2COC(C)(C)CC2=O)c2cc(Br)ccc21 (configuration not stated)	16µM*	i	-40%	?	-17%	?
O=C(CSc1c2c(nc3cc(Cl)ccc13)CCCC2)NCc1ccco1	-19%	i	-44%	18µM*	-5%	?
CNC(=O)C1CCN(S(=O)(=O)c2c(C)noc2/C=C/c2ccccc2F)CC1	1%	i	-24%	-23%	-30%	0%
COc1ccc(Nc2c3c(nc4ccc(NC(=O)/C=C/c5cc(OC)c(OC)c(OC)c5)cc24)CCCC3)cc1OC	.	.	2.8µM*	3.2µM*	.	.
FC(F)(F)Oc1ccccc1C(c1nnnn1Cc1ccccc1)N1CCN(C/C=C/c2ccccc2)CC1 (configuration not stated)	-18%	i	-40%	?	-16%	-16%
COc1ccccc1-c1cc(C(F)(F)F)nc(S(=O)(=O)CCCC(=O)NC(C)C)n1	5.8µM*	32µM*	-22%	?	?	5.8µM*
CC(C)NC(=O)c1ccc(C=O)cc1	.	i	.	.	5%	.
COc1ccccc1-c1ccnc(-n2ncc(C(=O)N(C)C(C)c3ccon3)c2C2CC2)n1 (configuration not stated)	.	i	.	.	.	.
COCCNC(=S)N(CCc1c(C)[nH]c2ccc(Cl)cc12)Cc1cccs1	21µM*	?	-50%	?	?	?
CCOC(=O)/C(=N\Nc1ccc(Cl)cc1)c1csc(Nc2ccccc2)n1	?	?	11µM*	?	2%	?
NS(=O)(=O)c1ccc(N2N=C(c3ccccc3)CC2c2ccc(Br)cc2)cc1 (configuration not stated)	?	?	28µM*	?	?	?
CCOc1cc(C(=O)Nc2ccc(S(=O)(=O)NC3=NCCCCC3)cc2)cc(Br)c1OC	?	i	-17%	3%	4%	21µM*
CN1CCCC(CNC(=O)c2cnn(-c3nccc(-c4cccs4)n3)c2C2CC2)C1 (configuration not stated)	.	i	.	.	.	.
CC(=O)c1cccc(NC(=S)NNC(=O)c2ccco2)c1	-3%	i	-14%	5%	.	0%
SMILES	HT1080-NT tox	ATXN viability	HepG2 viability	TGFb inhibitor	ATXN2 expr inh	HT1080 IDH1KD tx
CCn1c(=O)c(C(=O)Nc2ccc(C(C)=O)cc2)nc2ccccc21	.	i	-26%	12%	12%	.
O=C(/C=C/c1cccc(O)c1)c1cccnc1	?	?	-75%	?	-33%	?
O=C(CCCN1C(=O)/C(=C/c2cccs2)SC1=S)Nc1cccc(O)c1	?	?	-37%	?	22%	16µM*
COC(=O)c1ccc(/C=C/C(=O)c2cccc(OC)c2)cc1	?	i	-61%	?	14%	23µM*
CCOC(=O)C1=CCN(S(=O)(=O)c2cccc(Cl)c2)C1c1cccc(C)c1 (configuration not stated)	-24%	?	-25%	-19%	-13%	-1%
O=C(N/N=C/c1c(O)n(-c2ccccc2Cl)c(=O)c2ccccc12)c1cccnc1	6.5µM*	.	-6%	-11%	2%[11.3 µM]	9.2µM*
COc1cc(NC(C)=O)ccc1-c1cc2ccccc2oc1=O	-18%	i	-14%	?	35%	?
COc1ccc(C)cc1NS(=O)(=O)c1c(C)nc2sc(C)cn2c1=O	.	.	1%	31%	.	.
CC(C)OC(=O)CN1C(=O)S/C(=C/c2ccc(N3CCCCC3)o2)C1=O	?	i	-60%	68%	-3%	11µM*
Cc1ccc2nc(-c3ccc(NC(=S)NC4CC(C)(C)NC(C)(C)C4)cc3)sc2c1	23µM*	?	13µM*	?	7%	?
CCOC(=O)C1=C(Cc2ccc(F)cc2)C(=O)c2ccccc2C1=O	18µM*	?	-58%	27%	?	10µM*
CCC(C)n1c(NC(=O)c2ccccc2)c(C#N)c2nc3ccccc3nc21 (configuration not stated)	18µM*	?	8%	?	-33%	16µM*
Cc1cnc(-n2ncc(C(=O)N(C)CCc3ccccn3)c2-c2cccs2)nc1-c1ccc(F)cc1	.	i	.	.	.	.
CCOCN(C(=O)Cn1cnc2cc(C)c(C)cc21)c1c(C)cccc1CC	.	28µM*	-20%	-29%	-19%	.
BrC(=C\c1ccccc1)/C=N/n1cnnc1	16µM*	?	2%	26%	.	21µM*
COc1ccccc1-c1cc(NC=O)c2ncc(-c3cccc(C(C)=O)c3)n2c1	?	?	-41%	-26%	?	?
CCCCn1c(N)c(N(CC(C)C)C(=O)c2ccc(-c3ccc([N+](=O)[O-])cc3)o2)c(=O)[nH]c1=O	4%	i	-13%	?	4%	-3%
C(=C\c1ccccc1)/CN1CCN(C(c2ccccc2)c2nnnn2C2CCCCC2)CC1 (configuration not stated)	21%	i	-1%	-6%	10%	7%
O=c1[nH]c(SCc2ccccc2Cl)nc2c1CCC2	-1%	i	6%	18%	14%	2%
CC1(C)CC(=O)C2=C(C1)OC1=C(C(=O)CC(C)(C)C1)C2c1ccc(O)cc1O	5.6µM*	?	7.1µM*	7.1µM*	-32%	5µM*
